Bioassay records as filed in PubChem.
SARS PLP yeast = qHTS of Yeast-based Assay for SARS-CoV PLP. S. cerevisiae expressing SARS-CoV PLpro, growth rescue. AID 485353, 2010. 330,000 tested, 0.19% active. Potency, µM (titrated, usually from 32.9 µM), hits mostly activators; further: nearly all actives have a fitted effect of over 55% in size
CHX counter = Cycloheximide Counterscreen for Small Molecule Inhibitors of Shiga Toxin; cell reporter, cycloheximide protein synthesis inhibition counterscreen; 300,000 tested, 12% active; max response, %; in the data active means max response mostly above about 13%, no sharp cut-off; inactive means mostly below about 14%; further: read at 38.3 µM for the half of the compounds with a filed dose
Pf growth 96h = Primary qHTS for delayed death inhibitors of the malarial parasite plastid, 96 hour incubation | 320,000 tested, 6.9% active | Potency, µM (series often up to 28.7 µM), hits mostly inhibitors | P. falciparum luciferase reporter growth, 96 h | AID 504834, 2011; active means well fitted inhibition curve with a large enough effect; inconclusive means small, poorly fitted or top-dose-only effect, or another doubt; inactive means no such curve, though single readings can be large or run the other way
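Delayed-death screen, second-generation endpoint: infected erythrocytes, 2% hematocrit, 0.05% parasitemia final; 96 hours at 37 C, 5% CO2; luciferase detection reagent; luminescence decrease equals reduced growth.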
Shiga toxin inh = A qHTS for Small Molecule Inhibitors of Shiga Toxin; Vero cells, Shiga toxin protein synthesis inhibition reporter; inhibition, % at 38.7 µM; 290,000 tested, 9.2% active; AID 2315, 2010; in the data active means inhibition mostly above about 28%, no sharp cut-off; inactive means mostly below about 43%
Pf growth 48h = Primary qHTS for delayed death inhibitors of the malarial parasite plastid, 48 hour incubation. P. falciparum luciferase growth in erythrocytes, 48 h. Potency, µM (doses to about 28.7 µM), usual class: inhibitors. 310,000 tested, 5.9% active; active means well fitted inhibition curve with a large enough effect; inconclusive means small, poorly fitted or top-dose-only effect, or another doubt; inactive means no such curve, though single readings can be large or run the other way
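Read-out is firefly luciferase luminescence from an integrated reporter in P. falciparum, so falling signal marks reduced parasite growth. Infected erythrocytes were at 2% hematocrit and 0.1% parasitemia (final) in Albumax-supplemented RPMI 1640.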
NS1 inh = qHTS Assay for Inhibitors of Influenza NS1 Protein Function. Potency, µM (titrated, usually from 46.1 µM). 270,000 tested, 0.4% active; further: actives are rising curves; nearly all actives have a fitted effect of over 50% in size
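In this qHTS, NS1 from influenza A is expressed in budding yeast, where it slows growth. Cells are switched from glucose to 2% galactose medium (pH 6.0, -URA), treated with compound, and growth recovery is read at OD600.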
Of the large screens only hits and unclear results are named; the others gave an inactive call. In the library only some 21% were active in any assay of this set; here they are far more common. Unless noted, the call rests on the fitted dose curve.

Cc1ccc(S(=O)(=O)N(C)C)cc1NC(=O)C(C)OC(=O)C1CCCCC1 (stereo unspecified)	none (no result: CHX counter, Pf growth 96h, Shiga toxin inh, Pf growth 48h, NS1 inh)
COc1ccccc1Sc1nc(-c2ccccn2)ncc1OC	Pf growth 96h inconclusive, Pf growth 48h inconclusive (no result: NS1 inh)
O=C(Nc1ccc2nn(-c3ccccc3)nc2c1)c1ccc2c(c1)OCCO2	none
CC(=O)Nc1ccc(S(=O)(=O)NCC(=O)NCCc2ccc(S(N)(=O)=O)cc2)cc1	Pf growth 96h 0.828µM (no result: NS1 inh)
CCCCNC(=O)CCC(=O)Nc1ccc2nc(N3CCCCC3)cc(C)c2c1	CHX counter 31.0, Pf growth 96h inconclusive, Shiga toxin inh 63.0 (no result: NS1 inh)
O=C(NCc1ccccc1)c1cccc(S(=O)(=O)NCc2ccccc2)c1	Pf growth 96h inconclusive
COc1cccc(-c2nnc(N)o2)c1	CHX counter 10
Cc1oc2cc3oc(=O)c(CCC(=O)NCCCn4ccnc4)c(C)c3cc2c1C	CHX counter 7.8, Pf growth 96h inconclusive
CCOC(=O)C1=C(C)NC2=C(C(=O)c3ccccc32)C1c1ccc([N+](=O)[O-])o1 (stereo unspecified)	Pf growth 96h inconclusive, Pf growth 48h 13µM
COC(=O)c1ccccc1NC(=S)NC(NC(=O)c1ccccc1[N+](=O)[O-])C(Cl)(Cl)Cl (stereo unspecified)	Pf growth 96h 7.4µM
Cc1cc(C(=O)COc2ccc([N+](=O)[O-])cc2)c(C)n1C1CC1	CHX counter 15.7, Pf growth 96h inconclusive, Shiga toxin inh 36.1
Cc1ccc(Sc2ncccc2C(=O)NCC(c2ccc(F)cc2)N2CCOCC2)cc1C (stereo unspecified)	Pf growth 96h inconclusive, Pf growth 48h 12µM (no result: CHX counter, Shiga toxin inh, NS1 inh)
CCCOc1ccc(-c2csc3nc[nH]c(=O)c23)cc1	CHX counter 40.5, Shiga toxin inh 46.7
COc1cnc(-c2ccccn2)nc1NC(C)C	Pf growth 96h inconclusive, Pf growth 48h 14.7µM (no result: NS1 inh)
CCNC(=O)/C(C#N)=C/c1c(N(Cc2ccccc2)Cc2ccccc2)nc2ccccn2c1=O	SARS PLP yeast inconclusive, Pf growth 96h 13µM, Pf growth 48h 3.7µM
COCc1c(Br)c(C)nc(OCC(=O)N/N=C/c2cc(C)n(-c3ccc([N+](=O)[O-])cc3)c2C)c1C#N	Pf growth 96h inconclusive, Pf growth 48h 12µM
CCN(CC)c1ccc2c(C)c(-c3ccc(N)cc3)c(=O)oc2c1	CHX counter 26.9, Pf growth 96h inconclusive, Shiga toxin inh 33.7, Pf growth 48h inconclusive
Cc1ccc(S(=O)(=O)NC(C)(C)CSc2nncn2C)cc1	none (no result: Pf growth 48h)
O=C(CN1CCCc2ccccc21)NCc1ccccc1Cl	none
Cc1nn(Cc2ccccc2)c(C)c1C(=O)N1CCN(S(=O)(=O)/C=C/c2ccccc2)CC1	Pf growth 96h 4.1µM, Pf growth 48h 12µM (no result: CHX counter, Shiga toxin inh, NS1 inh)
COc1cc2[nH]c(=S)nc(NCc3ccc(C)cc3)c2cc1OC	Pf growth 96h 13.1µM, Pf growth 48h inconclusive
CN1CCc2cccc3c2[C@@H]1Cc1ccc(O)c(O)c1-3	Pf growth 96h 2.6µM, Pf growth 48h 2.6µM
COC(=O)CSc1nnc(Cc2ccccc2)n1-c1ccc(C)cc1	CHX counter 14
Cn1c(NC(=O)/C=C/c2c(F)cccc2Cl)cc(=O)n(C)c1=O	Pf growth 96h inconclusive, Pf growth 48h inconclusive (no result: NS1 inh)
CCCC1CCC(c2ccc(OCC)cc2)=CC1=O (stereo unspecified)	CHX counter 43, Shiga toxin inh 34
CCOC(=O)N1CCC(NC(=O)c2ccc(CS(=O)(=O)c3ccccc3C)o2)CC1	Pf growth 96h inconclusive (no result: Pf growth 48h)
CCc1ccccc1NC(=O)CN(C)S(=O)(=O)c1ccc(-c2ccc(=O)[nH]n2)s1	Pf growth 96h inconclusive, Pf growth 48h inconclusive
COc1ccccc1OCC(O)Cn1c(=N)n(Cc2ccccc2)c2ccccc21 (stereo unspecified)	Pf growth 96h inconclusive, Pf growth 48h 9.3µM
COc1ccccc1-n1cnc2cc(NS(=O)(=O)c3ccc(Br)cc3)ccc21	Pf growth 96h 5.22µM, NS1 inh inconclusive (no result: Pf growth 48h)
Cc1cc(=O)oc2c(C)c(OCC(=O)Nc3cccnc3)ccc12	CHX counter 31, Shiga toxin inh 41, Pf growth 48h inconclusive
COc1ccccc1N1CCN(C(=O)C(=O)c2cn(CC(=O)N3CCCCCC3)c3ccccc23)CC1	Pf growth 96h 7.38µM, Pf growth 48h 9.28µM
Cc1ccc(C(C(=O)NC(C)(C)C)N(CCCN2CCOCC2)C(=O)c2ccc(-c3ccccc3)[nH]2)o1 (stereo unspecified)	none
O=C(CCl)N(c1ccccc1)C1CCS(=O)(=O)C1 (stereo unspecified)	Pf growth 96h inconclusive, Pf growth 48h 11.7µM
COc1cc(NC(=O)NS(=O)(=O)c2ccc(C)cc2)cc(OC)c1	NS1 inh 1µM (no result: Pf growth 48h)
Fc1ccc(C2CCCN2Cc2nc(Cc3ccccc3F)no2)cc1 (stereo unspecified)	CHX counter 12.6, Pf growth 96h inconclusive, Pf growth 48h inconclusive
O=C(CN1CCN(S(=O)(=O)c2ccc3ccccc3c2)CC1)Nc1ccc2c(c1)CCC2	none
COc1ccc(-c2coc3cc(O)ccc3c2=O)cc1O	CHX counter 40.6, Shiga toxin inh 38.4
O=C(CSc1nc2ccccc2c2c1CCCC2)N1CCOCC1	Pf growth 96h 9.3µM
Cc1c(C(=O)NCCC2=CCCCC2)sc2ncnc(N3CCCCC3C)c12 (stereo unspecified)	Pf growth 96h 2.6µM, Pf growth 48h inconclusive
O=C(NCc1ccccc1)C(c1ccccc1)N(Cc1cccs1)C(=O)c1cnccn1 (stereo unspecified)	Pf growth 96h 0.26µM
COc1ccc(-c2cc(C(=O)Nc3cc(OC)c(OC)c(OC)c3)no2)cc1	none
Oc1[nH]c2ccccc2c1N=Nc1c(F)c(F)c(Cl)c(F)c1F	Pf growth 96h inconclusive
Cc1ccc2nc(-c3ccccn3)oc2c1	none (no result: Pf growth 96h)
COc1ccc(C(=O)NCCOc2ccccc2)cc1S(=O)(=O)N1CCOCC1	Pf growth 48h inconclusive (no result: CHX counter, Shiga toxin inh, NS1 inh)
C[C@H](NC(=O)[C@@H](N)Cc1ccc(O)cc1)C(=O)NCC(=O)N[C@H]1CSSC[C@@H](C(=O)O)NC(=O)[C@H](CO)NC(=O)[C@H]([C@@H](C)O)NC(=O)[C@H](Cc2ccccc2)NC(=O)[C@H]([C@@H](C)O)NC(=O)[C@H](CCCCN)NC(=O)[C@@H](Cc2c[nH]c3ccccc23)NC(=O)[C@H](Cc2ccccc2)NC(=O)[C@H](Cc2ccccc2)NC(=O)[C@H](CC(N)=O)NC(=O)[C@H](CCCCN)NC1=O	none (no result: SARS PLP yeast, Pf growth 96h, Pf growth 48h, NS1 inh)
Cc1ccc(CNC(=O)C2CCC(=O)N(Cc3ccc(Cl)cc3)C2)cc1F (stereo unspecified)	Pf growth 96h inconclusive (no result: SARS PLP yeast)
Cc1ccc(N(C)S(=O)(=O)c2ccc3c(c2)NC(=O)C(C)S3)cc1 (stereo unspecified)	Pf growth 96h inconclusive, Pf growth 48h 3.3µM
O=C(Nc1ccc(C(=O)N2CCC(N3CCCC3)CC2)cc1)c1ccc(Br)o1	Pf growth 48h inconclusive (no result: CHX counter, Shiga toxin inh, NS1 inh)
O=C(NCc1ccc2c(c1)OCO2)c1ccc(Br)s1	CHX counter 12
COC(=O)c1ccsc1NC(=O)c1ccc(Cl)s1	none
O=C1CC(c2ccco2)CC2=C1C1c3ccccc3C(=O)N1c1ccccc1N2 (stereo unspecified)	Pf growth 48h inconclusive
Clc1ccc(OCc2nnc(-c3ccccc3Br)o2)c(Cl)c1	CHX counter 38.6, Pf growth 96h inconclusive, Shiga toxin inh 83.2
